“And” between values parts separate entries of the source, which are not always exact repeats. Identical values can stand only once. Hit rate of the full screen: of about 360,000 compounds, about 2,400 (0.67%) were called active. No stated cut-off is given here; in the data, active means enhancement above about 30%; inactive means the rest. Only a selection was taken, and actives are over-represented in it overall. Where a structure was tested more than once in an assay, its records may differ in their call.
Target: Thyrotropin-releasing hormone receptor (Homo sapiens) (UniProt P34981)
Experiment: qHTS for Small Molecule Agonists and Allosteric Enhancers of Human TRH Receptor: Primary Screen for Enhancers; further: 0% is about no effect
Conditions: TRHR cells, fluo-8 calcium fluorescence, EC20 TRH enhancement; at 2 µM; stronger effect = higher value
Outline: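 Enhancer read-out: after compound pinning and an initial kinetic agonist-mode read, an EC20 of TRH (10 nM final) was injected and fluo-8 calcium signal (Ex 480/Em 530) followed at 1 s/cycle for 100 cycles in TRHR-expressing cells.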

Sequence of Thyrotropin-releasing hormone receptor (Homo sapiens) (P34981 whole entry, looked up): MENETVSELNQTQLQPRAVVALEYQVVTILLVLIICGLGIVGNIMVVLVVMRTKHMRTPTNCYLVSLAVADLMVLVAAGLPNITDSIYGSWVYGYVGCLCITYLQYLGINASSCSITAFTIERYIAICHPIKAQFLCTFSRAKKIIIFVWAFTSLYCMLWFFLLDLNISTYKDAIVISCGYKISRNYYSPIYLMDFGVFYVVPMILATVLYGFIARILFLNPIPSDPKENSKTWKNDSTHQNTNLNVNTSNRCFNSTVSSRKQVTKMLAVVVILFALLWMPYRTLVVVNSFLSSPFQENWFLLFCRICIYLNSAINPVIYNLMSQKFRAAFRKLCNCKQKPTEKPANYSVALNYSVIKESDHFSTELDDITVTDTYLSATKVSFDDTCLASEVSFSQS

enhancement, active:
O=C(Nc1ncccn1)c1cccs1 35.8%
O=C(COC(=O)c1c2c(nc3ccccc13)CCCC2)c1ccc(Br)s1 35%
CCOc1cc(CN2CCCC(CO)(Cc3ccc(F)cc3F)C2)ccc1OC (stereo not drawn) 45.4%
O=c1o[nH]c(-c2ccccc2)c1N=Nc1c(F)cccc1Cl 45.6%
C[N+](C)(C)CCNC(=O)c1cc[n+](Cc2ccccc2)c(/C=N/O)c1 40.4%
COc1ccc(-c2[nH]c3c(c2-c2c(-n4cccc4)n(C)c(=O)n(C)c2=O)c(=O)n(C)c(=O)n3C)cc1 31.9%
O=C(/C=C/c1ccc(Cl)c([N+](=O)[O-])c1)c1cccnc1 36.2%
COc1ccc(NC(=O)CSc2nc(C)cs2)cc1 33.7%
COc1ccc(NC(=O)CSc2nc3ccccc3[nH]2)cc1 39.7%
CCn1nc(C)c(CNC(=O)C2CCC(=O)N(Cc3cccc(F)c3)C2)c1C (stereo not drawn) 31.7%
Cc1ccc(-c2cn(S(=O)(=O)c3cccc([N+](=O)[O-])c3)nc2N)cc1 43.3%
CCOC(=O)C1=C(O)/C(=C/c2cc(C)n(-c3ccccc3)c2C)N=C1C 43.5%
Cc1cc(Br)ccc1NC(=S)NC1CCCC1 36%
O=C(CNC(=O)c1ccc(Cl)cc1Cl)NCC(=O)Nc1ccccc1N1CCOCC1 31.1%
CC1(C)Cc2c(C#N)c(SCc3nc4ccccc4[nH]3)nc(N3CCOCC3)c2CO1 34.4%
CCCCOc1ccc(C(=O)Nc2cccc(-c3nc4ccccc4o3)c2C)cc1 36%
CCOC(=O)CSc1nccc(N(C)C)c1C#N 36.1%

enhancement, inactive:
Cc1ccc(C)c(OCC(=O)Nc2sc3c(c2C#N)CCCC3)c1C 0.637%
CCc1[nH]nc(C(=O)N2CCCC(CO)(Cc3ccc(F)cc3F)C2)c1C (stereo not drawn) -3.46%
COc1cccc(CNC(=O)Cn2ncn3c(cc4ccccc43)c2=O)c1 4.48%
CC(C)Cn1c(C2CC(=O)N(c3ccccc3Cl)C2)nc2ccccc21 (stereo not drawn) -0.635%
O=C(CNC(=O)c1ccc(Cl)c(C(F)(F)F)c1)OC(C(=O)Nc1cc(C(F)(F)F)ccc1Cl)c1ccccc1 (stereo not drawn) -3.64%
CC1Cc2cc(S(=O)(=O)CCC(=O)NCc3ccc(Cl)cc3)ccc2N1C(=O)C1CC1 (stereo not drawn) 3.17%
COC(=O)c1sc2ncccc2c1-n1c(C)ccc1C 4.46%
O=C(COC(=O)CCCSc1nc2ccccc2[nH]1)Nc1ccc(Oc2ccccc2)cc1 1.7%
COc1ccc(/C(O)=C2/C(=O)C(=O)N(CCCN(C)C)C2c2ccccc2)cc1OC (stereo not drawn) 7.56%
Cc1ccc(/C=C(\C#N)C(=O)Nc2cc(C)ccc2C)cc1 -0.361%
Cc1ccc(S(=O)(=O)N2CCC(N3CCCCCC3)CC2)cc1 26.1%
CCOc1ncccc1C(=O)OCC(=O)NC1CC1 6.62%
COc1ccc(Cl)cc1-n1c(CCC(=O)O)ccc1-c1ccc(C)cc1 7.8%
O=C(COC(=O)c1ccc(O)cc1O)NNC(=O)c1cccs1 6.82%
Cc1nn(-c2nc(-c3ccccc3)cc(C(F)(F)F)n2)c(C)c1Cl -7.42%
Cc1ccc(C(=O)NC2CCN(C#N)CC2)cc1 -0.515%
COc1ccc(Cc2nc3ccc(C(=O)NCc4ccccc4Cl)cc3o2)cc1 3.9%
O=C(C1CCN(C2CCN(Cc3ccc4cc(F)ccc4n3)CC2)CC1)N1CCCC1 -6.35%
COc1ccc(N=Nc2c(-c3ccc(OC)cc3)[nH]oc2=O)cc1 5.67%
O=C(NCc1cccs1)c1ccc(Br)o1 -3.47%
Cc1cc(C)cc(NC(=O)CCCc2nc(-c3ccccc3Cl)no2)c1 -21.4%
CCOc1ccc(C(=O)c2cn(Cc3ccccc3OC)c3ccc(F)cc3c2=O)cc1 -0.366%
Cc1cc(C)cc(NC(=O)NC2CCCCCCC2)c1 -4.13%
CCc1ccc(NC(=O)CSc2nc3c([nH]c4ccccc43)c(=O)n2-c2cccc(OC)c2)cc1 2.51%
CCOc1ccccc1CNC(=O)c1ccc(-n2c(C)cc3c2CCC(C)C3)cc1 (stereo not drawn) -0.716%
CCCN(CCC)CCNC(=O)c1ccc2c(c1)NC(=O)C(CS(=O)(=O)Cc1cccc(Br)c1)N2 (stereo not drawn) 5.05%
Cc1[nH]c2ccccc2c1C(=O)CN1CCCC(C)C1 (stereo not drawn) -2.86%
Cc1ccc(S(=O)(=O)NC(N)=NCCC[C@@H](NC(=O)CNC(=O)c2ccccc2)C(=O)Nc2cc(C(F)(F)F)ccc2Cl)cc1 2.23%
COc1ccc(Cl)cc1NC(=O)C(C)Sc1nc2c(c(=O)[nH]1)CCCC2 (stereo not drawn) 0.18%
CCc1ccc(-n2nc(C)c3c(C)cc(=O)n(CC(=O)Nc4ccc(F)cc4C)c32)cc1 6.58%
Cc1ccc(S(=O)(=O)c2nnn3c2nc(N2CCN(c4ccccc4F)CC2)c2cc(Cl)ccc23)cc1C 15.1%
Cc1ccc(C2CCN(C(=O)c3cnn(-c4ccccc4Cl)c3C3CCN(C(=O)OC(C)(C)C)CC3)C2)cc1 (stereo not drawn) 3.84%
CCOC(=O)c1sc(NC(=O)/C=C/c2ccc(C(C)C)cc2)c(C(=O)OCC)c1C 0.66%
COc1cccc(NC(=O)CSC2=Nc3ccccc3C3=NC(CC(=O)NC4CCCCC4)C(=O)N23)c1 (stereo not drawn) -3.86%
COc1ccccc1CNC(=O)c1ccc(-n2c(C)cc3c2CCCC3)cc1 -0.647%
CCCCn1c(N)c(N(CCOC)C(=O)c2cccc(S(=O)(=O)N(C)c3ccccc3)c2)c(=O)[nH]c1=O -3.31%
CCCc1cc(=O)[nH]c(SCC(=O)N2C(C)CCCC2C)n1 (stereo not drawn) 6.92%
O=C(CN1CCOCC1)Nc1ccccc1 2.28%
Cc1cc(-c2ccc(C)c(S(=O)(=O)N3c4ccccc4CC3C)c2)on1 (stereo not drawn) 0.217%
Cc1ccc2oc(C(=O)Nc3ccc(S(=O)(=O)N4CCCCCC4)cc3)cc(=O)c2c1 0.734%
O=C(NCc1ccccn1)C1CCN(S(=O)(=O)c2ccc(Br)cc2)CC1 -2.72%
O=C(NCCc1ccccc1)C1CC1 -3.66%
COC(=O)c1ccc(CNC(=O)C2CCC(=O)N(Cc3cccc(F)c3)C2)cc1 (stereo not drawn) -7.88%
Cc1ccc(Nc2c(-c3ccc(N(C)C)cc3)nc3nc[nH]n23)cc1 1.88%
COc1ccc(C2Sc3ccccc3NC3=C2C(=O)c2ccccc23)c(OC)c1OC (stereo not drawn) -4.93%
CCC(=O)Nc1ccccc1C(=O)N1CCN(Cc2ccccc2)CC1 8.38%
Cc1nn(Cc2ccc(F)cc2)c(C)c1NC(=O)c1cc(CC(C)C)on1 -1.79%
COc1cccc(NC(=O)c2csnn2)c1 1.76%
O=C(CNC(=O)c1ccccc1)OC(C(=O)Nc1cc([N+](=O)[O-])ccc1F)c1ccccc1 (stereo not drawn) -0.946%
CCn1c(SCC(=O)Nc2nccs2)nnc1-c1ccncc1 1.36%
CCOC(=O)c1ccccc1NC(=O)CCc1c(C)nc2c(c1C)c(=O)n(C)c(=O)n2C -7.61%
CCCC(=O)Nc1cc2nn(-c3ccccc3)nc2cc1C -3.06%
COC(=O)c1c(NC(=O)C(C)Oc2ccc(Cl)c(C)c2)sc(C)c1C (stereo not drawn) -3.22%
CCOc1ccc(NC(=O)c2cc3c(=O)n(Cc4cccs4)ccc3nc2C)cc1 2.83%
CCc1nc2c(cnn2-c2ccc(C)cc2)c(=O)n1-c1ccc(C)cc1 -4.12%
O=C(CN1CCN(c2ccccn2)CC1)NCc1cccs1 17.1%
CCC(Sc1nc2n[nH]c(C)c2c(=N)n1-c1ccccc1Cl)C(=O)N(CC)CC (stereo not drawn) -2.62%
CCOc1ccc(NC(=O)C2CCN(S(=O)(=O)c3cc(-c4noc(C)n4)ccc3C)CC2)cc1 0.0598%
O=C(CNC(=O)c1ccco1)OCC(=O)c1ccccc1 14.7%
OCC1(CCc2ccccc2)CCN(Cc2ccc3nsnc3c2)CC1 -4.46%
N#Cc1ccccc1Cn1cnc2nc3c(cc2c1=O)CCCC3 2.65%
Cc1ccc2oc3c(c(=O)c2c1)C(c1ccc([N+](=O)[O-])cc1)N(CCCN1CCOCC1)C3=O (stereo not drawn) -0.734%
Oc1ccc(Cl)cc1C1C=C(c2ccc3c(c2)OCO3)NC(c2c(F)cccc2Cl)N1 (stereo not drawn) -2.95%
Cc1ccc2c(=O)c(C(=O)c3ccc(F)cc3)cn(CC(=O)NC3CCCCC3)c2n1 7.98%
Cc1ccc(Cn2ncc3c4sc(C)cc4n(C)c3c2=O)c(C)c1 4.39%
COc1ccc(CCNC(=O)C(=O)NCC(c2ccco2)S(=O)(=O)c2cccs2)cc1OC (stereo not drawn) -2.44%
Cc1c(CNC(C)c2ccccc2)c(C(=O)O)c(C)n1Cc1c(F)cccc1Cl (stereo not drawn) 0.16%
CC(C)C(=O)N1CCN(c2nc(-c3ccccc3)c3c(c2C#N)CC(C)(C)OC3)CC1 -1.59%
CCC(C)NC(=O)Cn1c(=O)n(-c2ccc(Cl)cc2)c(=O)c2c3c(sc21)CCCC3 (stereo not drawn) 2.95%
C1=C(N2CCOCC2)/C(=C/c2nc3ccccc3[nH]2)CC1 3.98%

enhancement, -6.86% (inactive) and 34.2% (active):
O=C(Cn1c[n+](CC(=O)c2ccc([N+](=O)[O-])cc2)cn1)c1ccc([N+](=O)[O-])cc1

Reference: PubChem BioAssay AID493056 (National Center for Advancing Translational Sciences (NCATS), 2011)
